Screens (PubChem)
The list is not random: actives were taken first. Their share in the collection is about 18%.
Gal4-VP16 FLuc – Gal4-VP16 reporter inhibition counter-screen; Drosophila S2 Gal4-VP16 UAS-luciferase, luminescence, 20 h; Potency, µM (series often up to 53.6 µM), for inactives: at the highest dose activity, negative = inhibition, most hits filed as inhibitors; 3.5% of 310,000 active;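 also: Gal4-VP16 expression switched on by copper sulfate through the metallothionein promoter; potency is read from the fitted curve at half-maximal effect; nearly all actives have a fitted effect of over 50% in size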
RORg inh – inhibitors of mouse ROR gamma transcriptional activity; 5.4% of 310,000 active; AID 2551; Potency, µM (highest dose often 53.6 µM), for inactives: at the top dose activity change, negative = inhibition, hits mostly inhibitors; Drosophila S2 Gal4-RORgamma UAS-luciferase reporter, 20 h; also: potency is read from the fitted curve at half-maximal effect; nearly all actives have a fitted effect of over 60% in size
Target sequence (P51450 whole entry, looked up, the tested form may be a part): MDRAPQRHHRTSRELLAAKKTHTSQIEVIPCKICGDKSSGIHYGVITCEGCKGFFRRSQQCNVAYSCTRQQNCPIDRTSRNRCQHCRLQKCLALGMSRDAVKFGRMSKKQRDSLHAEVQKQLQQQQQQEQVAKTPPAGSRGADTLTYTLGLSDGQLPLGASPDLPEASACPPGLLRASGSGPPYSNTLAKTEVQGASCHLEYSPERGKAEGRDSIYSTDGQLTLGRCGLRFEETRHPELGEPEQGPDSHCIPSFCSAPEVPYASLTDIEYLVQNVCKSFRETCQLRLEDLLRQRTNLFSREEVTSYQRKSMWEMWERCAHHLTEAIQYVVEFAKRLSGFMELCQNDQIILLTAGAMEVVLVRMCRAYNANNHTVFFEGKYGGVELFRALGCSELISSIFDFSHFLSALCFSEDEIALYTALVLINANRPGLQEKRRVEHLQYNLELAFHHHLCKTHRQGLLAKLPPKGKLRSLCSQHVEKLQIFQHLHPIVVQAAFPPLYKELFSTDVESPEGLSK
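Luminescence from a UAS-regulated Photinus luciferase reporter in stably transfected Drosophila Schneider cells is measured; decreased signal marks ROR gamma inhibition. Fusion expression is induced by 700 uM copper sulfate for 20 hr.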
LDHA block – LDHA (human) enzyme inhibition. AID 1347041. activity change, % (values are at about 110 or 230 µM). purified LDHA, NADH/diaphorase-resazurin fluorescence; stronger effect = lower value. P00338. 0.15% of 480,000 active; in the data active = activity change below about -30%; inconclusive = mostly about -25% to -30%;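 also: plate controls were DMSO wells for no effect and wells without enzyme for full effect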
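Human LDH5 at 2 nM final in Tris HCl pH 7.4 with 0.06 mM NADH and 0.2 mM pyruvate, reacted 5 minutes at room temperature. Remaining NADH coupled via diaphorase/resazurin; resorufin fluorescence read at 0 and 20 minutes, normalized to enzyme-free and DMSO wells.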
DT40 TDP1 CPT – growth inhibition of DT40 Tdp1-/-;hTDP1 cells with camptothecin (screen for TDP1 inhibitors); chicken DT40 Tdp1-/-;hTDP1 cells + 20 nM CPT, ATP luminescence, 48 h; Potency, µM (doses to about 46.2 µM), for the others: at the highest dose activity change, negative = growth inhibition, most hits filed as inhibitors; 12% of 420,000 active; AID 686979; also: potency is read from the fitted curve at half-maximal effect; nearly all actives have a fitted effect of over 55% in size
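Chicken DT40 Tdp1-/- cells complemented with human TDP1, 400 cells/well, exposed to compounds plus 20 nM camptothecin for at least 48 h at 37 C; viability read as ATP content by CellTiter-Glo luminescence.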
DT40 TDP1 no CPT – qHTS for Inhibitors of human tyrosyl-DNA phosphodiesterase 1 (TDP1): qHTS in cells in absence of CPT; DT40 Tdp1-/- hTDP1 cells, no CPT, ATP luminescence, 48 h; Potency, µM (titrated, usually from 46.2 µM), without a hit: at the top dose activity change, negative = growth inhibition, usual class: inhibitors; 15% of 420,000 active; AID 686978, 2013; also: potency is read from the fitted curve at half-maximal effect; nearly all actives have a fitted effect of over 55% in size
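Chicken DT40 Tdp1-/- cells stably complemented with human TDP1 were seeded at 400 cells/well with DMSO in place of 20 nM camptothecin. After compound pinning, cells grew at least 48 hr at 37 °C; viability read by CellTiter-Glo luminescence.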
IL1B secr inh – inhibitors of inflammasome signaling (IL-1 beta secretion). THP-1 LPS/ATP IL-1B secretion, AlphaLISA, 16 h; stronger effect = lower value. activity change, % at 57.5 µM. 4.7% of 360,000 active. AID 743279; in the data active = activity change below about -50%; inconclusive = mostly about -30% to -49%
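Secreted IL-1B measured by AlphaLISA bead assay after 16 h compound exposure of THP-1 cells; compounds (final up to 57.5 uM) added 1 h before LPS (250 ng/mL) and ATP (1.25 mM) stimulation; lower signal means less secretion.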
Numbers without * were called inactive; ? = inconclusive; . = no result shown; ! = not confirmed by another sample; [ ] = dose if it differs, or a comment. Unless noted, calls follow the shape of the dose curve; as a rule, active = well fitted curve in the direction sought with a large enough effect; inconclusive = small, poorly fitted or top-dose-only effect, or another doubt; inactive = no such curve, though single readings can be large; an effect the other way counts as inactive or inconclusive. Unless noted, % is scaled to controls: 0 for no effect and ±100 for the full control effect.

SMILES	Gal4-VP16 FLuc	RORg inh	LDHA block	DT40 TDP1 CPT	DT40 TDP1 no CPT	IL1B secr inh
Cn1c(=O)c2c(nc(SCC(=O)Nc3ccccc3)n2CCCc2ccccc2)n(C)c1=O	.	.	-11	.	.	.
NC(=O)CSC1=N/C(=C\c2ccco2)C(=O)N1c1ccc(OC(F)F)cc1	?	?	-12	?	13µM*	-9
O=C(Nc1scc(-c2ccccc2)c1C(=O)O)c1ccco1	-11%	-38%	-6	-1%	?	-24
COc1ccccc1Nc1nnc(SCc2nnc(-c3cc(OC)c(OC)c(OC)c3)o2)s1	20%	36%	-3	21µM*	21µM*	-5
CC1=C(C(=O)OC2CCCC2)C(c2ccc(Cl)cc2)CC(=O)N1 (stereo unspecified)	.	.	-10	?	?	.
COc1ccc(Cl)c(-c2cc(C(=O)Nc3ccc(F)cc3)[nH]n2)c1	.	.	-2	15µM*	23µM*	?
CCc1nc2ccc(C(=O)Nc3ccc(C(N)=O)cc3)cn2c1N(C)CCC(C)C	.	.	-6	18µM*	23µM*	-23
Cc1oc(-c2ccc(C(=O)NCCCN3CCOCC3)cc2)nc1CS(=O)(=O)c1ccccc1	.	.	8	.	.	.
Cc1ccc(N/N=C/C=C/c2ccccc2[N+](=O)[O-])c(C)c1	.	.	6	.	.	.
CC(=O)Nc1ccc(C(=O)OCC(=O)N(c2ccccc2)C2CCCCC2)cc1	.	.	-6	?	23µM*	-27
CC(C)(C)C1CCc2c(sc3ncc(NC(=O)c4ccccc4)c(=O)n23)C1 (stereo unspecified)	.	.	0	.	.	.
O=S(=O)(NCC(c1ccc2c(c1)OCO2)N1CCOCC1)c1ccc(F)cc1 (stereo unspecified)	.	.	2	0%	-5%	-6
CCN(c1ccccc1)S(=O)(=O)c1ccc(C(=O)N(CCCN(C)C)c2nc3cc4c(cc3s2)OCO4)cc1	?	-43%	-2	18µM*	?	-57*
CCc1nnc(N/N=C/c2c(Cl)cccc2Cl)n1N	?	?	39	-16%	-5%	14
COc1ccc(CCN2C(=O)N(c3ccc(F)cc3)C(=O)C2CC(=O)Nc2ccc(OC)cc2)cc1 (stereo unspecified)	.	.	-4	12µM*	?	.
CC(C)c1ccc(C(C)NC(=O)c2ccc(C(F)(F)F)nc2)cc1 (stereo unspecified)	.	.	0	.	.	.
CC(C)Oc1ccc2c(=O)c(-c3ccccc3)coc2c1	?	-38%	-6	?	18µM*!	0
O=C(c1ccc(Cl)cc1)C1CCN(C(=O)c2ccccc2)CC1	-15%	10%	-5	?	15µM*	?
NS(=O)(=O)c1ccc(CCNC(=O)c2cccc3ccccc23)cc1	6%	-21%	-2	-14%	-7%	-8
CCCNC(=O)C(C)S(=O)(=O)Cc1cc(Cl)c2c(c1)OCO2 (stereo unspecified)	.	.	-3	.	.	.
CCCc1nc(NCc2ccncc2)c2nnn(Cc3ccccc3F)c2n1	2%	?	-1	?	15µM*	-11
C/C(=N\NC(=O)c1n[nH]c2c1CCC2)c1ccco1	13µM*	8.9µM*	-13	-22%	?	.
COc1ccc(N2CCN(C(=O)c3cc4c(=O)n(Cc5cccs5)ccc4nc3C)CC2)cc1	.	.	7	?	26µM*	.
CN(C)c1ccc(/C=N\NC(=S)SCN2C(=O)C3CCC(C)(C2=O)C3(C)C)cc1 (stereo unspecified)	?	0.32µM*	5	-3%	?	-3
Cc1cc(C(F)(F)F)nc(SCC(=O)c2ccccc2)n1	.	.	2	.	.	.
SMILES	Gal4-VP16 FLuc	RORg inh	LDHA block	DT40 TDP1 CPT	DT40 TDP1 no CPT	IL1B secr inh
Nc1c(S(=O)(=O)c2ccccc2)c2nc3ccccc3nc2n1Cc1ccco1	?	?	-12	18µM*	?	-26
Cc1ccc(/C([O-])=C(/C(=S)NCc2ccccc2)[n+]2ccccc2)cc1[N+](=O)[O-]	2%	?	2	-24%	?	-24
CCOC(=O)C1C(=O)C=C(c2ccc(C)cc2)CC1c1ccccc1 (stereo unspecified)	1%[10 µM]	22%	0	?	?	-26
c1ccc2c(c1)[nH]c1c(NCC3CCCO3)ncnc12 (stereo unspecified)	?	?	-17	?	15µM*	11
CC(C)(C)OC(=O)N1CCC[C@H]1c1nnc(SCc2ccccc2Cl)o1	-8%	5%	-7	?	?	0
N#Cc1cc([N+](=O)[O-])ccc1NC(=O)COC(=O)C1(c2ccc(F)cc2)CCCC1	.	.	3	.	.	.
Cc1c(CNCc2ccccc2)c(C(=O)O)c(C)n1Cc1ccc(F)cc1Cl	.	.	-7	.	.	.
COc1ccc([N+](=O)[O-])cc1NC(=O)C(C)N1CCCC1 (stereo unspecified)	9%	-1%	-3	14%	-14%	6
NC(=O)C1CCN(C2=C(NS(=O)(=O)c3ccc(Cl)cc3)C(=O)c3ccccc3C2=O)CC1	-17%	-7%	12	16µM*	?	-8
N#C/C(=C\Nc1ccc(C(N)=O)cc1)c1nc(C2CC2)cs1	.	.	-11	.	.	.
N#Cc1cccc(Nc2ncnc3c2cnn3-c2cccc(Cl)c2)c1	.	.	2	?	23µM*	.
O=C(Cc1ccccc1)NCc1cccs1	.	.	4	.	.	.
CC(=O)C1C(=O)C=C(c2ccco2)CC1c1ccccc1 (stereo unspecified)	2%	-38%	-3	?	18µM*	-3
CCOC(=O)c1ccccc1NS(=O)(=O)c1ccc(N2CCCCS2(=O)=O)cc1	.	.	5	23µM*	16µM*	.
Cc1ccc2c(c1)c1c3n2CCN(CC(O)CNC(C)C)C3CCC1 (stereo unspecified)	1%	20%	2	?	?	-57*
CCn1nc(C(=O)NCc2cc3ccccc3[nH]2)c2ccccc2c1=O	.	.	9	.	.	.
CC(=O)c1cccc(OC(=O)c2ccc3c(c2)CCCC3)c1	.	.	9	.	.	.
Cc1ccc(-c2ccc(/C=N/NC(N)=S)o2)cc1	2.5µM*	0.56µM*	-8	2.9µM*	4.1µM*	45
COc1ccc(CNC(=O)c2sc(=O)n(Cc3ccc(-c4ccccc4)cc3)c2C)cc1OC	.	.	-10	12µM*	12µM*	-13
